Assay results from PubChem BioAssay (NCI).
The panel holds about 79,000 compounds, 15% with a hit somewhere; the sample as a whole holds those more often. Active and inactive are the calls of the source. Rule as the data show it: active = growth inhibition above about 70%; inactive = the rest.

Legend:
[1] = NCI Yeast Anticancer Drug Screen. Data for the rad50 strain (AID 155);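 also: 0% = growth of vehicle-only cultures of the same strain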; conditions: S. cerevisiae rad50 strain growth inhibition, stronger effect = higher value
In short: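 Relative growth inhibition (compound vs vehicle) was measured in yeast with a defined repair-gene alteration.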

[2] = NCI Yeast Anticancer Drug Screen. Data for the mec2-1 strain (AID 157); conditions: S. cerevisiae mec2-1 strain, stronger effect = higher value
In short: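 Vehicle-treated cultures served as reference for growth inhibition of compound-exposed mec2-1 yeast.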

[3] = NCI Yeast Anticancer Drug Screen. Data for the sgs1 mgt1 strain (AID 161);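 also: 0% = growth of cultures given vehicle only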; conditions: S. cerevisiae sgs1 mgt1 strain, stronger effect = higher value
In short: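 Inhibition of yeast growth, normalised to vehicle-treated controls, is reported for a strain bearing genetic alterations in DNA damage repair.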

[4] = NCI Yeast Anticancer Drug Screen. Data for the cln2 rad14 strain (AID 165);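 also: 0% = growth equal to vehicle treated cultures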; conditions: S. cerevisiae cln2 rad14 strain, stronger effect = higher value
In short: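 Each compound was tested on cln2 rad14 yeast. Inhibition of growth was calculated against vehicle-exposed controls.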

[5] = NCI Yeast Anticancer Drug Screen. Data for the bub3 strain (AID 167); conditions: S. cerevisiae bub3 mutant strain, stronger effect = higher value
In short: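 Screening used yeast with an engineered genetic alteration affecting cell cycle control. Compound-exposed cultures were compared with vehicle cultures, and reduced growth was taken as inhibition.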

[6] = NCI Yeast Anticancer Drug Screen. Data for the mlh1 rad18 strain (AID 175); conditions: S. cerevisiae mlh1 rad18 strain growth inhibition, stronger effect = higher value
In short: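 Vehicle-treated cultures served as the reference for growth inhibition in a yeast strain carrying DNA damage repair alterations exposed to each compound.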

[7] = at 5.0 µM (retest, dose inferred, filed as 0.5)
[8] = at 50.0 µM (retest, dose inferred, filed as 5.0)

Measured: growth inhibition

CC(=N/NC(=S)NCC(C)C)/C(C)=N\Nc1ccc(Cl)cc1
active: [1]; [8] 81% | [1]; at 50.0 µM 95% | [2]; [8] 79% | [2]; at 50.0 µM 73.2% | [3]; [8] 91% | [3]; at 50.0 µM 92.4% | [4]; [8] 79% | [4]; at 50.0 µM 72.8% | [5]; [8] 82% | [5]; at 50.0 µM 93.7% | [6]; [8] 90% | [6]; at 50.0 µM 92%
inactive: [1]; [7] 2% | [2]; [7] -1% | [3]; [7] 1% | [4]; [7] -4% | [5]; [7] -4% | [6]; [7] 0%

O=C(NCC#CCO)C(F)(F)F
inactive: [1]; [7] -15% | [1]; [8] -1% | [1]; at 50.0 µM -0.9% | [2]; [7] -14% | [2]; [8] -18% | [2]; at 50.0 µM 13.2% | [3]; [7] -3% | [3]; [8] -8% | [3]; at 50.0 µM 11.7% | [4]; [7] 3% | [4]; [8] 9% | [4]; at 50.0 µM 47.8% | [5]; [7] -21% | [5]; [8] -5% | [5]; at 50.0 µM 11.1% | [6]; [7] -5% | [6]; [8] -10% | [6]; at 50.0 µM 45.1%

CCOc1ccc(/C=C2\NC(=S)N(/C=C3\C(=O)Oc4ccccc4C3=O)C2=O)cc1
inactive: [1]; at 50.0 µM -16.1% | [2]; [7] 6% | [2]; at 50.0 µM -28.6% | [3]; [7] -30% | [3]; [8] 58% | [3]; at 50.0 µM 0.45% | [4]; [7] -14% | [4]; at 50.0 µM -39.2% | [5]; [7] -31% | [5]; at 50.0 µM -23.9% | [6]; [7] 11% | [6]; at 50.0 µM -8.6%
active: [1]; [7] 77% | [1]; [8] 91% | [2]; [8] 71% | [4]; [8] 70% | [5]; [8] 76% | [6]; [8] 94%

Brc1ccc(CCNCCN2CCCCC2)cc1
inactive: [1]; [7] 19% | [1]; [8] 65% | [1]; at 50.0 µM 50.9% | [2]; [7] 25% | [2]; [8] 68% | [2]; at 50.0 µM 21% | [3]; [7] 24% | [3]; [8] 68% | [3]; at 50.0 µM 63.2% | [4]; [7] 45% | [4]; [8] 61% | [4]; at 50.0 µM 37.6% | [5]; [7] 15% | [5]; [8] 57% | [5]; at 50.0 µM 61.1% | [6]; [7] 25% | [6]; at 50.0 µM 45%
active: [6]; [8] 89%

CCCCCCCCCCCCCCOS(=O)(=O)O
active: [1]; [8] 99% | [1]; at 50.0 µM 99.5% | [2]; [8] 73% | [2]; at 50.0 µM 99.7% | [3]; [8] 100% | [3]; at 50.0 µM 99.6% | [4]; at 50.0 µM 99.6% | [5]; at 50.0 µM 99.7% | [6]; [8] 98% | [6]; at 50.0 µM 99.5%
inactive: [1]; [7] 26% | [2]; [7] -27% | [3]; [7] -1% | [4]; [7] 8% | [4]; [8] 61% | [5]; [7] -9% | [5]; [8] 35% | [6]; [7] 12%

CCCOC(=O)CCCC(=O)N(CC)CC
active: [4]; at 50.0 µM 71.5%
inactive: [1]; [7] 1% | [1]; [8] -10% | [1]; at 50.0 µM 10.7% | [2]; [7] 0% | [2]; [8] 1% | [2]; at 50.0 µM -7.7% | [3]; [7] 0% | [3]; [8] -9% | [3]; at 50.0 µM -25.1% | [4]; [7] -5% | [4]; [8] 0% | [5]; [7] -4% | [5]; [8] -3% | [5]; at 50.0 µM -0.6% | [6]; [7] -5% | [6]; [8] -11% | [6]; at 50.0 µM 19.5%
